# Measurements reported in PubChem BioAssay.
# Active and inactive are the calls of the source.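 How the source made its calls, unless noted: active means fluorescence slope after compound addition differing from the mean of all screened samples at 99.7% confidence, in either direction; inactive means the rest.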
# Legend:
# [1] = inhibitors of TNFa-induced NFkB p65 translocation, primary screen, imaging, HUVEC, MLSMR starter and 10KST1 sets (AID 438;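 active means inhibition above 20% together with a positive visual image hit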;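 further: compound added about 3h40 before a 20 min TNFalpha stimulation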;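 on inhibition: signal is the nuclear over cytoplasmic p65 intensity ratio per well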); conditions: HUVEC TNFa-induced p65 nuclear translocation; cell count: measured here: nuclei count (cytotoxicity indicator), at 2.08 µM; inhibition: at 2 µM, stronger effect = higher value, 0% TNFa-plus-vehicle, 100% no-TNFa wells
# [2] = reduction of polyQ htt aggregates in cells – imaging, exon1htt(103Q)mCFP cells, high-content imaging, primary screen (AID 483;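 active means visual image review flags a hit and inhibition of aggregation exceeds 20%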;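 further: compound exposure lasted 3 days before fixation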;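 on nuclei count: percent of the per-plate median nuclei count of sample wells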); conditions: exon1htt(103Q)mCFP cell line, aggregate imaging, at 2 µM; inhibition of aggregation: stronger effect = higher value; nuclei count: measured here: cell count, toxicity
# [3] = endothelial E-selectin expression blockers – imaging, HUVEC, immunofluorescence, MLSMR starter and 10KST1 sets, primary screen (AID 487;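 active means visually confirmed hit in the image check and inhibition above 20%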;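 on inhibition: signal is fraction of cell area covered by stained E-selectin grains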;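 on nuclei count: 100% = median nuclei count of all wells on the same plate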); conditions: HUVEC TNFalpha-induced E-selectin immunofluorescence imaging, at 2 µM; inhibition: stronger effect = higher value; nuclei count: measured here: cell number, toxicity
# [4] = molecular target: Voltage-gated potassium channel subunit beta-2 (Rattus norvegicus) (UniProt P62483); assay: inhibitors of rat Kvbeta2 reductase activity – biochemical, NADPH fluorescence, primary screen (AID 622;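 active means fluorescence slope higher than the sample average by over 3 SD, cut at about -0.22 in these data, passing the limit was not always enough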;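 further: slope of raw intensity against log time taken from 70 to 1610 s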); conditions: recombinant KvBeta, 4-cyanobenzaldehyde reduction, at 10 µM, stronger effect = higher value
# [5] = molecular target: Voltage-gated potassium channel subunit beta-2 (Rattus norvegicus) (UniProt P62483); assay: enhancers of rat Kvbeta2 NADPH turnover – biochemical, NADPH fluorescence, primary screen (AID 623;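 active means NADPH fluorescence slope more negative than the mean of all samples by about 3 SD, 99.7% confidence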;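 further: fluorescence intensity change per second fitted from 20 to 320 s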); conditions: Recombinant KvBeta, NADPH fluorescence decrease slope, 10 min; at 10 µM; stronger effect = lower value
# [6] = molecular target: Alpha-2C adrenergic receptor (Homo sapiens) (UniProt P18825); assay: compounds altering alpha2C-coupled GIRK flux – cell-based, HEK293 alpha2C/GIRK1/2, thallium flux, primary screen (AID 624); conditions: thallium flux BTC fluorescence, at 10 µM, actives lie on both sides;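 further: slope of fluorescence ratio to pre-addition baseline per second over 15 to 24 s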
# [7] = blockers of RIG-like receptor reporter activation – cell-based, Sendai virus stimulus, luciferase, 10K MLSCN set, TLR/RLR signaling modifier project, primary screen (AID 602276;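 active means inhibition at or above 50% at 10 µM; inactive means inhibition below 50%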;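 further: firefly luciferase from ISG56 promoter only with Renilla not read in this screen; 0% = Sendai virus plus DMSO and 100% = medium plus DMSO without virus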); conditions: HEK293 RL24 IRF3 luciferase reporter, at 10 µM, stronger effect = higher value
# [8] = TLR3 IRF3 reporter activation blockers – cell-based, poly I:C stimulus, luciferase, 10K MLSCN set, primary screen (AID 602277;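 active means inhibition of the reporter signal at or above 50%; inactive means inhibition below 50%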); conditions: HEK293-TLR3 RL24 IRF3 luciferase reporter, at 10 µM, stronger effect = higher value
# Sequence of Voltage-gated potassium channel subunit beta-2 (Rattus norvegicus) (P62483 whole entry, looked up): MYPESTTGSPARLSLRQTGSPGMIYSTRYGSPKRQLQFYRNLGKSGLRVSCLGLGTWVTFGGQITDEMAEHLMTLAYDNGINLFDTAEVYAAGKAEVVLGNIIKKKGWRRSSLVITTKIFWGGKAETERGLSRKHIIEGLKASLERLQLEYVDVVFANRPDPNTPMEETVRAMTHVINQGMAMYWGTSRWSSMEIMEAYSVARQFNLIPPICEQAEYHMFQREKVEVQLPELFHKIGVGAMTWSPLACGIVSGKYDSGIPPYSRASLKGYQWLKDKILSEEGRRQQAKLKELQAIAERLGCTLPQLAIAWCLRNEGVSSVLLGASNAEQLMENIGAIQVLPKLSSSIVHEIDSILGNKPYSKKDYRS
# Sequence of Alpha-2C adrenergic receptor (Homo sapiens) (P18825 whole entry, looked up): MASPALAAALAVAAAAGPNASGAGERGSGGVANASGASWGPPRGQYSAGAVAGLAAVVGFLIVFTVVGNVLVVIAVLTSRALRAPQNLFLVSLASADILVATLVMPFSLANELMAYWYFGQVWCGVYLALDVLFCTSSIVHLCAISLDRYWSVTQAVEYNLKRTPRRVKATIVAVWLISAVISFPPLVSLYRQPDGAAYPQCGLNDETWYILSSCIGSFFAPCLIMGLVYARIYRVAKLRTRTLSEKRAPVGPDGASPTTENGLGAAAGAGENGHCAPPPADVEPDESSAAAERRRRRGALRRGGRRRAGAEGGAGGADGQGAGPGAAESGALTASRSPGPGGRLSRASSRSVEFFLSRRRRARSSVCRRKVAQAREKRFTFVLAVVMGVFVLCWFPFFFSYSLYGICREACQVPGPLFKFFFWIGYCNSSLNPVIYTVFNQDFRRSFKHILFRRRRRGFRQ
smiles,measurement,setting,value
Cc1ccc(OCC(O)CN2C(=O)NC(C)(C)C2=O)cc1C (centres undefined),cell count,[1],673
same,inhibition,[1],-2.9% (inactive)
same,inhibition of aggregation,[2],-21.4% (inactive)
same,nuclei count,[2],107%
same,inhibition,[3],-19.6% (inactive)
same,nuclei count,[3],112%
same,fluorescence slope,[4],-0.537 (inactive)
same,NADPH fluorescence slope,[5],-2.6e-05 (inactive)
same,slope,[6],0.00799 (inactive)
same,inhibition,[7],5.76% (inactive)
same,inhibition,[8],24.9% (inactive)
Cc1cccc2c(=O)oc(-c3ccc4c(c3)C(=O)N(CC3CCCO3)C4=O)nc12 (centres undefined),cell count,[1],349
same,inhibition,[1],1.9% (inactive)
same,inhibition of aggregation,[2],-22.2% (inactive)
same,nuclei count,[2],107%
same,inhibition,[3],-6.3% (inactive)
same,nuclei count,[3],58.4%
same,fluorescence slope,[4],-0.521 (inactive)
same,NADPH fluorescence slope,[5],2.4e-05 (inactive)
same,slope,[6],0.0053 (inactive)
same,inhibition,[7],16.1% (inactive)
same,inhibition,[8],14.4% (inactive)
Cc1ccc(-c2nc(=S)c3c(n2Cc2ccco2)CCCC3)cc1,cell count,[1],320
same,inhibition,[1],1% (inactive)
same,inhibition of aggregation,[2],-7.2% (inactive)
same,nuclei count,[2],77.9%
same,inhibition,[3],-22.3% (inactive)
same,nuclei count,[3],85.5%
same,fluorescence slope,[4],-0.485 (inactive)
same,NADPH fluorescence slope,[5],-0.00017 (inactive)
same,slope,[6],0.00678 (inactive)
same,inhibition,[7],16% (inactive)
same,inhibition,[8],27.9% (inactive)
COc1cccc(C(=O)NC2=NCCS2)c1,cell count,[1],400
same,inhibition,[1],-13.2% (inactive)
same,inhibition of aggregation,[2],29.5% (inactive)
same,nuclei count,[2],71.6%
same,inhibition,[3],-56.9% (inactive)
same,nuclei count,[3],131%
same,fluorescence slope,[4],-0.496 (inactive)
same,NADPH fluorescence slope,[5],-3.2e-05 (inactive)
same,slope,[6],0.00469 (inactive)
same,inhibition,[7],-13.2% (inactive)
same,inhibition,[8],-61.5% (inactive)
CC1CCN(S(=O)(=O)c2cn(CC(=O)N3CCN(C)CC3)c(=O)c3ccccc23)CC1,cell count,[1],278
same,inhibition,[1],-8.5% (inactive)
same,inhibition of aggregation,[2],-2.7% (inactive)
same,nuclei count,[2],91.6%
same,inhibition,[3],-28.3% (inactive)
same,nuclei count,[3],121%
same,fluorescence slope,[4],-0.604 (inactive)
same,NADPH fluorescence slope,[5],5.5e-06 (inactive)
same,slope,[6],0.00569 (inactive)
same,inhibition,[7],0.28% (inactive)
same,inhibition,[8],17.6% (inactive)
O=S(=O)(c1cccs1)N1CCN(Cc2nc3ccccc3s2)CC1,cell count,[1],283
same,inhibition,[1],3.3% (inactive)
same,inhibition of aggregation,[2],-5.8% (inactive)
same,nuclei count,[2],99.8%
same,inhibition,[3],1% (inactive)
same,nuclei count,[3],90.9%
same,fluorescence slope,[4],-0.556 (inactive)
same,NADPH fluorescence slope,[5],3e-05 (inactive)
same,slope,[6],0.00461 (inactive)
same,inhibition,[7],-3.64% (inactive)
same,inhibition,[8],-4.76% (inactive)
CCOCCCNC(=O)C1CC(=O)N(C2CCCC2)C1 (centres undefined),cell count,[1],536
same,inhibition,[1],-6.8% (inactive)
same,inhibition of aggregation,[2],1.5% (inactive)
same,nuclei count,[2],103%
same,inhibition,[3],11.6% (inactive)
same,nuclei count,[3],118%
same,fluorescence slope,[4],-0.495 (inactive)
same,NADPH fluorescence slope,[5],-1.6e-05 (inactive)
same,slope,[6],0.00627 (inactive)
same,inhibition,[7],15.9% (inactive)
same,inhibition,[8],18.9% (inactive)
O=S(=O)(Nc1nc2ccccc2nc1NCc1ccco1)c1ccc(Cl)cc1,cell count,[1],481
same,inhibition,[1],0.9% (inactive)
same,inhibition of aggregation,[2],4.8% (inactive)
same,nuclei count,[2],101%
same,inhibition,[3],8.2% (inactive)
same,nuclei count,[3],129%
same,fluorescence slope,[4],-0.448 (inactive)
same,NADPH fluorescence slope,[5],-6.1e-05 (inactive)
same,slope,[6],0.00347 (inactive)
same,inhibition,[7],19.4% (inactive)
same,inhibition,[8],18.7% (inactive)
CC(C)=CCCC(C)CN(C)CCc1ccccn1 (centres undefined),cell count,[1],281
same,inhibition,[1],-2.1% (inactive)
same,inhibition of aggregation,[2],27.8% (inactive)
same,nuclei count,[2],92.8%
same,inhibition,[3],-75.4% (inactive)
same,nuclei count,[3],108%
same,fluorescence slope,[4],-0.448 (inactive)
same,NADPH fluorescence slope,[5],-0.000147 (inactive)
same,slope,[6],0.00676 (inactive)
same,inhibition,[7],-1.84% (inactive)
same,inhibition,[8],20.8% (inactive)
Cn1c(=O)[nH]c(=O)c2c1nc(N1CCNCC1)n2CCOc1ccccc1,cell count,[1],321
same,inhibition,[1],-3.8% (inactive)
same,inhibition of aggregation,[2],2.5% (inactive)
same,nuclei count,[2],104%
same,inhibition,[3],-91.3% (inactive)
same,nuclei count,[3],124%
same,fluorescence slope,[4],-0.513 (inactive)
same,NADPH fluorescence slope,[5],4.4e-05 (inactive)
same,slope,[6],0.00611 (inactive)
same,inhibition,[7],-11.6% (inactive)
same,inhibition,[8],1.53% (inactive)
COc1ccc(OC)c(-c2cc(C(=O)NCc3cccs3)no2)c1,cell count,[1],248
same,inhibition,[1],1.3% (inactive)
same,inhibition of aggregation,[2],29.5% (inactive)
same,nuclei count,[2],101%
same,inhibition,[3],-23.8% (inactive)
same,nuclei count,[3],124%
same,fluorescence slope,[4],-0.487 (inactive)
same,NADPH fluorescence slope,[5],-5.5e-06 (inactive)
same,slope,[6],0.00616 (inactive)
same,inhibition,[7],3.16% (inactive)
same,inhibition,[8],32% (inactive)
O=C(NCCCn1ccnc1)c1cnn2c1NC(c1ccccc1)CC2C(F)(F)F (centres undefined),cell count,[1],616
same,inhibition,[1],-4.9% (inactive)
same,inhibition of aggregation,[2],-5.5% (inactive)
same,nuclei count,[2],98.3%
same,inhibition,[3],6.6% (inactive)
same,nuclei count,[3],93%
same,fluorescence slope,[4],-0.389 (inactive)
same,NADPH fluorescence slope,[5],3.1e-05 (inactive)
same,slope,[6],0.00374 (inactive)
same,inhibition,[7],-0.0558% (inactive)
same,inhibition,[8],15.6% (inactive)
O=C(c1ccc(CSCc2ccccc2F)o1)N1CCN(c2ccc(N3CCOCC3)nn2)CC1,cell count,[1],504
same,inhibition,[1],-13.1% (inactive)
same,inhibition of aggregation,[2],40.2% (inactive)
same,nuclei count,[2],79.3%
same,inhibition,[3],-7.9% (inactive)
same,nuclei count,[3],101%
same,fluorescence slope,[4],-0.435 (inactive)
same,NADPH fluorescence slope,[5],-1.8e-06 (inactive)
same,slope,[6],0.00478 (inactive)
same,inhibition,[7],4.73% (inactive)
same,inhibition,[8],15.4% (inactive)
COc1ccc(Br)cc1S(=O)(=O)N1CC(C)OC(C)C1 (centres undefined),cell count,[1],359
same,inhibition,[1],2.8% (inactive)
same,inhibition of aggregation,[2],-12.3% (inactive)
same,nuclei count,[2],94%
same,inhibition,[3],-42.7% (inactive)
same,nuclei count,[3],104%
same,fluorescence slope,[4],-0.429 (inactive)
same,NADPH fluorescence slope,[5],3.8e-05 (inactive)
same,slope,[6],0.0065 (inactive)
same,inhibition,[7],-2.27% (inactive)
same,inhibition,[8],9.82% (inactive)
